# From PubChem BioAssay
# TTR transcr act – TTR transcription activation, primary screen; SH-SY5Y TTR promoter Gaussia luciferase, luminescence; 100% = recombinant luciferase protein wells; activation, % at 16.7 µM; 92,000 tested, 1.3% active; AID 1117267;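 active means activation above the mean of all tested compounds plus 3 SD, cut at about 9.5% in these data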;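 further: cells exposed to compounds for one day before reading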
# HuH7 TTR inh – decreases TTR transcription in HuH7 cells in activator counter-screen | HuH7 TTR promoter-Gaussia luciferase reporter, luminescence | AID 1117279 | shares compounds with TTR transcr act | 1,100 tested, 4% active | inhibition, % at 16.7 µM;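 active means average inhibition above the solvent-only control wells' mean plus 3 SD, cut at about 15% in these data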;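 further: inhibitors lower well luminescence so higher value means more inhibition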
# TTR act confirm – human TTR transcription activation, confirmation; 1,100 tested, under 10 active; activation, % at 16.7 µM; shares compounds with TTR transcr act; SHSY5Y TTR promoter Gaussia luciferase, luminescence; 100% = purified Lucia enzyme wells, no cells;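 active means mean activation above a set limit taken from the earlier primary screen, cut at about 11% in these data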
# A number is an active result; . = inactive. Only a selection was taken, and hits are over-represented in it overall.
SMILES,TTR transcr act,others
COc1ccc(Cn2c(N)c(C(=O)NCc3ccco3)c3nc4ccccc4nc32)cc1OC,.,
CCCC(=O)Nc1ccc(N2CCN(CC)CC2)c(Cl)c1,.,
CN1C(=O)C(C2CCCCC2)C(=O)N(C)C1=O,.,
COc1ccc(OC(=O)N(C)C[C@@H]2OCc3cnnn3CCCC(=O)N([C@@H](C)CO)C[C@H]2C)cc1,.,
Cc1cccc(-n2c(O)c(/C=N/NC(=O)c3ccncc3)c(=O)[nH]c2=O)c1,.,
CCOC(=O)N1CCC(NC(=O)CCc2nc(C3=CCN(C)CC3)no2)CC1,10,HuH7 TTR inh=.;TTR act confirm=.
COc1ccc(N2C(=O)/C(=C/c3cc(C)n(-c4ccc(C)cn4)c3C)C(=O)NC2=S)c(OC)c1,11,HuH7 TTR inh=.;TTR act confirm=.
COC1CC=C2CCN3CCC4=C(CC(=O)OC4)C23C1 (stereo unspecified),.,
CN1C(=O)C(Cc2ccccc2)C(=O)N(C)C1=O,.,
CN1C(=O)C(Cc2ccsc2)C(=O)N(C)C1=O,12,HuH7 TTR inh=.;TTR act confirm=.
CC(C)CCP(=O)(O)O,.,
O=C(NC12CC3CC(CC(C3)C1)C2)OC1CN2CCC1CC2 (stereo unspecified),13,HuH7 TTR inh=.;TTR act confirm=.
CN1C2CCC1C(C(=O)Oc1ccccc1)C(c1ccc(Cl)cc1)C2 (stereo unspecified),.,
CC(NC(=O)OCc1ccccc1)[P+](=O)O (stereo unspecified),.,
CCCCn1c(O)c(C(=O)/C=C/c2ccc3c(c2)OCO3)c(=O)[nH]c1=O,21,HuH7 TTR inh=15;TTR act confirm=.
CCOC(=O)C1=C(N)Oc2c(c(=O)oc3ccccc23)C12C(=O)N(C)c1ccccc12 (stereo unspecified),.,
O=C(N/N=C/c1c(O)n(-c2ccccc2)c(=O)[nH]c1=O)c1ccncc1,13,HuH7 TTR inh=.;TTR act confirm=.
NC1CC2CCCCC2CC1(O)c1ccccc1 (stereo unspecified),.,
CCOP(=O)(OCC)C(O)c1ccc2c(c1)OCO2 (stereo unspecified),.,
CCC(C(=O)N1CCC2(CC1)OCCO2)n1c2ccccc2c2nc(=O)cc(C)n21 (stereo unspecified),.,
COCCOC(=O)C1=C(N)OC(C)=C(C(=O)OC)C12C(=O)Nc1ccccc12 (stereo unspecified),.,
CC1=C(C)CC2(CC1)C(=O)NC(=O)NC2=O,.,
CCOC(=O)[C@]12Cc3cc(C)ccc3[C@H]1N(C1CCCCC1)C(=O)c1ccccc12,.,
CC[C@]12CCN(CC3(O)CC3)C(Cc3ccc(O)cc31)C2(C)C,.,
CCC1CN1P(=O)(c1ccccc1)N1CC1CC (stereo unspecified),.,
SMILES,TTR transcr act,others
CCn1c(C)cc(/C=C2\C(=O)NC(=O)N(c3ccccc3C)C2=O)c1C,.,
C=CCCC1(CC)C(=O)NC(=S)NC1=O,.,
O=C(/C=C/c1ccc2c(c1)OCO2)c1c(O)n(CCC2=CCCCC2)c(=O)[nH]c1=O,.,
O=c1[nH]c2ccccc2n1C1CCN(C(c2cc3ccccc3o2)c2nnnn2-c2ccc3c(c2)OCCO3)CC1 (stereo unspecified),.,
CC(NC(=O)OCc1ccccc1)P(=O)(Oc1ccccc1)Oc1ccccc1 (stereo unspecified),.,
C=CCOC(=O)C1=C(C)OC(N)=C(C#N)C12C(=O)N(CN1CCOCC1)c1ccccc12 (stereo unspecified),11,HuH7 TTR inh=.;TTR act confirm=.
Cc1ncoc1C(=O)NCC1=C(c2ccc3ccccc3c2)C[C@@H]2CC[C@H]1N2Cc1ccco1,.,
Cc1ccc(-n2c(O)c(C=Nc3ccc(Br)cn3)c(=O)[nH]c2=O)cc1,.,
Cc1ccc(-n2c(C)cc(/C=C3/C(=O)NC(=O)N(C)C3=O)c2C)cc1,.,
C=CCn1c(O)c(C(CC)=NCc2ccc3c(c2)OCO3)c(=O)[nH]c1=O,.,
CCOC1=C(N2CC2)C(=O)C(OCC)=C(N2CC2)C1=O,.,
COC(=O)C1=C(C(=O)OC)SC2(S1)C(C(=O)OC)=C(C(=O)OC)Sc1c2ssc1=O,.,
O=C(Nc1ccc(Cl)c(Cl)c1)c1ccco1,.,
CCCC(=O)NC1=C(N2CC2)C(=O)C(NC(=O)CCC)=C(N2CC2)C1=O,11,HuH7 TTR inh=53;TTR act confirm=.
COc1ccc(C(=O)Nc2cccc(S(=O)(=O)NCc3ccco3)c2)cc1,11,HuH7 TTR inh=.;TTR act confirm=.
Cc1ccc(-n2c(O)c(/C=N/NC(=O)c3ccncc3)c(=O)[nH]c2=O)cc1,.,
CC(=O)OC1CCC2(C)C(CCC3C4CC(N5CC5)C(C(C)=O)C4(C)CC(=O)C32)C1 (stereo unspecified),.,
CC[C@@H](CO)C1CC2NC3CC4(c5ccccc5N(C)[C@@H]24)C(O)C31 (stereo partly specified),.,
COc1ccc([C@@H](O)[C@@H](N)c2ccccc2)cc1,.,
COC(=O)C1CC(OC(C)=O)C(=O)[C@H]2C1(C)CC[C@H]1C(=O)OC(c3ccoc3)CC12C (stereo partly specified),.,
